Shown are actives, neighbours in structure and some others; about 7.3% of the full set was active somewhere.
NPC1 prom act – activators of NPC1 promoter. Huh7 NPC1 promoter luciferase reporter, 24 h. Potency, µM (highest dose often 9.22 µM), without a hit: at the highest dose activation, most hits filed as activators. actives 2.4% (n = 320,000). AID 485313; also: % of control where 0% means no effect; nearly all actives have a fitted effect of over 60% in size
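Huh7 cells stably carrying NPC1 promoter–luciferase, plated in Opti-MEM with 10% FBS for 2 h, were exposed to compound in DMSO for 24 h at 37 °C; luciferase reagent was added for 10 min and luminescence read.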
ELG1 genotoxic – induces genotoxicity in HEK293T cells with luciferase-tagged ELG1. HEK293T ELG1-luciferase reporter, luminescence, 16 h. Potency, µM (titrated, usually from 46 µM), for the others: at the top dose activity change, positive = activation, usual class: activators. actives 1.3% (n = 330,000). AID 504466; also: % of control where 0% means no effect; nearly all actives have a fitted effect of over 60% in size
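16 hr compound incubation (37 °C, 5% CO2) of HEK293T cells carrying luciferase-tagged ELG1; luciferase then measured by ONE-Glo luminescence after 30 min at RT.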
uPA surface inh – blocks generation of uPA at the cell surface. AID 540303. Potency, µM (titrated, usually from 38.3 µM), for inactives: at the highest dose activity change, negative = inhibition, usual class: inhibitors. actives 0.31% (n = 330,000). cell surface uPA generation assay, qHTS; active = well fitted inhibition curve with a large enough effect; inconclusive = small, poorly fitted or top-dose-only effect; inactive = no such curve, though single readings can be large or run the other way; tested in mouse RAW 264.7 cells; also: % is scaled to controls: 0 for no effect and ±100 for the full control effect; nearly all actives have a fitted effect of over 55% in size
FLuc counter – inhibits or activates purified firefly luciferase, miR-21 counter-screen. AID 588342. P08659. actives 6.9% (n = 360,000). purified FLuc, Km substrates, luminescence inhibition. Potency, µM (series often up to 57.5 µM), inactives show at the highest dose activity change, negative = inhibition, actives largely listed as inhibitors;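 also: plate controls were vehicle for no effect and reference inhibitor for full effect; nearly all actives have a fitted effect of over 55% in size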
Target sequence (P08659 whole entry, looked up): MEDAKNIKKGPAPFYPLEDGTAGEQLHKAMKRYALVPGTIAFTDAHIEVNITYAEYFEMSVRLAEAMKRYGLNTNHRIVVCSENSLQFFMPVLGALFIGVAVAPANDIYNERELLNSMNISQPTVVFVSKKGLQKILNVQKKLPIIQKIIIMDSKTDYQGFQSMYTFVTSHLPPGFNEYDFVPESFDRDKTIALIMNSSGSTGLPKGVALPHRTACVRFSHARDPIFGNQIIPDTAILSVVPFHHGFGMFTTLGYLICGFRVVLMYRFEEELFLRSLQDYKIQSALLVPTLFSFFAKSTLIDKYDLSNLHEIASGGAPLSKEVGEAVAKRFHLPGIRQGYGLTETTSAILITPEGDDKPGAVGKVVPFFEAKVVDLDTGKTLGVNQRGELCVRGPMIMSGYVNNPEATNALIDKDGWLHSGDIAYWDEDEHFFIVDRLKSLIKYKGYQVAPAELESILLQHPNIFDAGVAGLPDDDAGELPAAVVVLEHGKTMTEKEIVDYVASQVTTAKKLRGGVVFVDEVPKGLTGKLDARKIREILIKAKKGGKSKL
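Purified P. pyralis luciferase (10nM final) with 10uM D-luciferin and 10uM ATP (Km levels) in 50mM Tris acetate pH 7.5, 10mM Mg acetate, 0.01% Tween-20, 0.05% BSA; qHTS 6-point titration, ~60 µM downward; luminescence read.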
SMN2 splice up – increases expression of the SMN2 splice variant; HEK293 SMN2-luciferase splicing reporter, luminescence, 30-36 h; Potency, µM (series often up to 46.1 µM), inactives show at the highest dose activity change, positive = activation, hits mostly activators; actives 2.8% (n = 210,000); AID 1458; also: % of control where 0% means no effect; nearly all actives have a fitted effect of over 55% in size
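qHTS luciferase splicing reporter: luminescence rises when SMN2 exon 7 is included in transfected HEK293 cells. Compound exposure lasted 30-36 h at 37C, with 4.5 mM final sodium butyrate as control, followed by a ONE-Glo read.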
Rab9 promoter act – Rab9 promoter activation; AID 485297; Potency, µM (titrated, usually from 9.22 µM), without a hit: top-dose activation, negative = inhibition, usual class: activators; Huh7 Rab9 promoter-luciferase reporter, luminescence, 24 h; actives 2.8% (n = 320,000); also: % of control where 0% means no effect; nearly all actives have a fitted effect of over 60% in size
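Huh7 reporter line, Rab9 promoter upstream of luciferase. Compound exposure 24 h at 37 °C in reduced-serum medium with 10% FBS. Read-out: luminescence.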
* marks the source's active call; other numbers are inactive results; ? = inconclusive; . = no result given; [ ] = another dose, or the depositor's remark. Unless noted, calls follow the shape of the dose curve; as a rule, active = well fitted curve in the direction sought with a large enough effect; inconclusive = small, poorly fitted or top-dose-only effect, or another doubt; inactive = no such curve, though single readings can be large; an effect the other way counts as inactive or inconclusive. Potency is read from the fitted curve at half-maximal effect.

SMILES | NPC1 prom act | ELG1 genotoxic | uPA surface inh | FLuc counter | SMN2 splice up | Rab9 promoter act
CC(=O)Nc1ccc(NC(=S)NC(=O)/C=C/c2ccco2)cc1 | 1% | -2% | 1% | -1% | . | 4%
CCOc1ccc(-n2nc3ccc(NC(=O)COc4ccccc4C)cc3n2)cc1 | . | . | . | -6% | 5% | .
Cc1sc2ncnc(Nc3ccc(O)cc3)c2c1C | 0% | 7% | -3% | -11% | . | 2%
COC(=O)c1ccc(CSc2nc3c([nH]c4ccccc43)c(=O)n2-c2ccc(F)cc2)o1 | . | . | . | -4% | . | .
O=C(C=Cc1ccc2c(c1)OCO2)c1ccccc1 | . | . | 0% | . | . | .
O=C(c1cc2ccccc2oc1=O)N1CCN(c2ccc(F)cc2)CC1 | . | . | . | -2% | -2% | .
O=S(=O)(c1ccccc1)c1nnn2c1nc(N1CCN(c3ccccc3)CC1)c1cc(Cl)ccc12 | . | . | . | -6% | 5% | .
O=C(O)Cn1cc(C(=O)c2cccs2)c2ccccc21 | 1% | 0% | . | ? | 2% | -7%
COc1cc(-c2ccno2)ccc1S(=O)(=O)N1CCN(c2cccc(Cl)c2)CC1 | . | . | . | -1% | . | .
CC(=O)NC(c1cc(Cl)c2cccnc2c1O)C(C)C (stereo not drawn) | -36% | 15% | 3.2µM* | 3% | . | -38%
N#C/C(=C\c1ccc(N2CCOCC2)o1)C(=O)NCCc1ccccc1 | -1% | 0% | -3% | 27µM* | 16% | 17%
CCC(NC(=O)C(C)NC)C(=O)N1CCCC1C(=O)NC1CCCc2ccccc21 (stereo not drawn) | 1% | 15% | 0.4µM* | -2% | . | -2%
O=C(Nc1cccc([N+](=O)[O-])c1)c1ccc(-c2ccccc2)cc1 | 12% | 5% | 5% | -16% | 2% | 26%
Cc1ccc(NC(=O)CN2C(=O)c3ccccc3Sc3ccc(C(=O)N4CCOCC4)cc32)cc1C | . | . | . | -12% | . | .
Clc1ccc(-n2nnc(-c3nccs3)n2)cc1Cl | 1.6µM* | 5.2µM* | -17% | 1.9µM* | . | 0.89µM*
CCc1ccccc1Nc1nc(N)nc(COC(=O)c2c(C)noc2C)n1 | 1% | 1% | ? | 5% | . | -3%
Cc1ncc(CN2CCCC(C(=O)Nc3ccc(-n4ccnc4C)cc3)C2)cn1 (stereo not drawn) | -4% | 16% | -4% | -1% | . | -4%
COc1ccc(-c2coc3cc(OC)cc(O)c3c2=O)cc1 | 0.63µM* | ? | 0% | 1.5µM* | 13µM* | 1µM*
O=C(CSc1nnc(NCc2ccccc2)s1)c1ccco1 | 17% | 5% | 2% | 15µM* | 9% | 10%
CC(=O)Nc1ccc(NC(=O)c2ccc(-n3c(C)ccc3C)cc2)cc1 | -5% | ? | -10% | 21µM* | . | -4%
Cc1nn(Cc2cccc(F)c2)c(C)c1NC(=O)c1ccc(COc2ccccc2Cl)cc1 | -3% | -24% | -20% | 4% | -67% | 3%
C/C(=N/Nc1nc(C)cc(-c2ccccc2)n1)c1ccco1 | ? | -5% | -5% | 15µM* | 16% | ?
CC(=O)Nc1ccc(C2CC(c3ccc(Cl)cc3)=NN2c2ccccc2)cc1 (stereo not drawn) | 11% | 8% | -22% | 17µM* | . | 17%
O=C(Nc1nc2cc3c(cc2s1)OCCO3)C1CCCCC1 | 0.5µM* | ? | ? | 0.43µM* | . | 0.32µM*
COc1ccc(-n2ccc3ccccc32)cc1 | -7% | 0% | 0% | 24µM* | . | -2%[1.84 µM]
CCNc1nc2c(c(=O)[nH]c(=O)n2C)n1CC(O)COc1ccc(Cl)cc1Cl (stereo not drawn) | . | . | . | -1% | -6% | .
Cc1ccc(/C=C/C(=O)c2c(C)nc3ccccn23)cc1 | ? | 16% | -9% | 1.1µM* | ? | 1.4µM*
COc1ccccc1N1CCN(C(=O)C2CCN(S(=O)(=O)c3cccs3)CC2)CC1 | . | . | . | -6% | -1% | .
CC12COC3(C(=O)Nc4ccc5ccccc5c4)CC1CCC32C (stereo not drawn) | ? | ? | -4% | 15µM* | 11µM* | ?
